Measured values published in PubChem BioAssay (Tox21).
Results filed as inconclusive are left out. Active and inactive are the calls of the source. Unless noted, calls come from the whole dose curve; as a rule, active = well fitted curve in the direction sought with a large enough effect in the repeat runs; inconclusive = weak or mixed curves; inactive = no such curve, though single readings can be large; an effect the other way counts as inactive or inconclusive.

Legend:
[1] = qHTS assay to identify small molecule agonists of the RXR signaling pathway - cell viability counter screen (AID 1159529); note: series mostly up to about 77 µM; nearly all actives have a fitted effect of over 50% in size
Outline: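 CellTiter-Glo luminescence gave viability in the wells also read for beta-lactamase. Cells (RXR-alpha-UAS-bla HEK 293T, 2% charcoal-stripped FBS medium) had 5 hr plating, then 16 hr compound exposure at 37 C; tetraoctyl ammonium bromide served as positive control.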

[2] = qHTS assay to identify small molecule antagonists of the retinoid acid receptor (RAR) signaling pathway - cell viability counter screen (AID 1159551); note: nearly all actives have a fitted effect of over 35% in size
Outline: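 Following overnight attachment, C3RL4 reporter cells received DMSO-dissolved compounds and then retinol (1 uM final). Six hours later at 37 C, ATP content was measured by CellTiter-Glo luminescence.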

[3] = qHTS assay to identify small molecule antagonists of the retinoic acid receptor (RAR) signaling pathway (AID 1159552; note: nearly all actives have a fitted effect of over 50% in size)
Outline: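 Luminescent RARE reporter read-out in C3RL4 cells: 6 hr co-treatment at 37 C of test compounds with retinol at 1 uM final. Cells plated overnight beforehand; luciferase reagent incubated 30 min at room temperature before reading.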

[4] = qHTS assay to identify small molecule agonists of the retinoic acid receptor (RAR) signaling pathway (AID 1159553)
Outline: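 Cell line C3RL4, RARE luciferase reporter. Treatment: compounds in DMSO, 6 hr, 37 C, 5% CO2, after overnight plating. Detection: luminescence, 30 min RT after reagent.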

[5] = qHTS assay to identify small molecule antagonists of the estrogen related receptor (ERR) signaling pathway from Tox21 library - cell viability counter screen (AID 1224834); note: nearly all actives have a fitted effect of over 30% in size
Outline: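 Viability readout (CellTiter-Fluor fluorescence, 30 min at 37 C) multiplexed with the ERR assay; cells treated 17.5 h at 37 C with compounds delivered in DMSO.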

[6] = biological target: Luciferin 4-monooxygenase (Photinus pyralis) (UniProt P08659); test: qHTS assay to identify small molecule inhibitors of firefly luciferase (AID 1224835); note: series mostly up to about 120 µM; nearly all actives have a fitted effect of over 25% in size
Outline: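 Quantitative HTS format; KM concentrations of both substrates. Purified P. pyralis FLuc activity quantified from luminescence images.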

[7] = qHTS assay to identify small molecule agonists of the constitutive androstane receptor (CAR) signaling pathway - cell viability counter screen (AID 1224836); note: series mostly up to about 92 µM; nearly all actives have a fitted effect of over 45% in size
Outline: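 Cell viability multiplexed with the CAR agonist screen: CellTiter-Fluor fluorescence after 23 hr at 37 C. HepG2-CYP2B6-hCAR cells got compounds at 15 concentrations with PK11195 at 0.75 uM final.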

[8] = qHTS assay to identify small molecule antagonists of the constitutive androstane receptor (CAR) signaling pathway - cell viability counter screen (AID 1224837); note: series mostly up to about 92 µM; nearly all actives have a fitted effect of over 45% in size
Outline: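 Fluorescence from CellTiter-Fluor served as the viability signal. Human hepatoma HepG2 cells stably bearing hCAR and CYP2B6-2.2kb received compound plus CITCO (50 nM final) for 23 hr.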

[9] = biological target: Nuclear receptor subfamily 1 group I member 3 (Homo sapiens) (UniProt Q14994); test: qHTS assay to identify small molecule antagonists of the constitutive androstane receptor (CAR) signaling pathway (AID 1224838);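 note: HepG2 cells stably expressing hCAR with CYP2B6 luciferase reporter stimulated by CITCO; nearly all actives have a fitted effect of over 40% in size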
Outline: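 Quantitative HTS in double-stable HepG2-CYP2B6-hCAR cells. After 4 h plating, cells get compound (15 concentrations) and CITCO at 50 nM final, incubate 24 h at 37 C, then ONE-Glo luminescence is read.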

[10] = biological target: Nuclear receptor subfamily 1 group I member 3 (Homo sapiens) (UniProt Q14994); test: qHTS assay to identify small molecule agonists of the constitutive androstane receptor (CAR) signaling pathway (AID 1224839);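 note: HepG2 cells stably carrying human CAR and a CYP2B6 luciferase reporter; series mostly up to about 92 µM; nearly all actives have a fitted effect of over 15% in size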
Outline: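 Luminescent ONE-Glo read-out after 24 hr, 37 C exposure of double-stable HepG2-CYP2B6-hCAR reporter cells to a 15-point compound series, in the presence of 0.75 uM PK11195 (final).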

[11] = qHTS assay to identify small molecule antagonists of the estrogen related receptor signaling pathway with the pleiotropic PPARgamma coactivator (PGC) from Tox21 10K library - cell viability counter screen (AID 1224840; active = well fitted cell-killing curve with a large enough effect in the repeat runs, not every such curve was filed as active; note: nearly all actives have a fitted effect of over 40% in size)
Outline: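 Compounds in DMSO, alongside positive and negative controls, were pinned onto PGC/ERR cells (2,000 per well). Exposure lasted 17.5 hours at 37 C, followed by a 30-minute CellTiter-Fluor incubation and fluorescence reading.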

[12] = qHTS assay to identify small molecule antagonists of the estrogen related receptor signaling pathway with the pleiotropic PPARgamma coactivator (PGC) from Tox21 10K library (AID 1224841; call rule not given here; note: actives are mostly falling curves and most rising ones were filed inactive; nearly all actives have a fitted effect of over 50% in size; note: potency is the fitted concentration of half-maximal effect)
Outline: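 Compound exposure ran 18 hours at 37 C in PGC/ERR cells (2,000/well) that had first rested 6 hours in a 37 C/5% CO2 incubator. Luciferase activity was then detected with One-Glo after a 30-minute room-temperature step.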

[13] = qHTS assay to identify small molecule agonists of the estrogen related receptor signaling pathway with the pleiotropic PPARgamma coactivator (PGC) from Tox21 10K library (AID 1224842); note: nearly all actives have a fitted effect of over 15% in size
Outline: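 PGC/ERR reporter cells (NTP line) were seeded 2,000 per well, rested 6 h at 37 C/5% CO2, then pin-dosed with compounds in DMSO for 18 h at 37 C; luciferase read by One-Glo luminescence after 30 min at room temperature.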

[14] = biological target: Thyrotropin receptor (Homo sapiens) (UniProt P16473); test: qHTS assay to identify small molecule agonists of the thyroid stimulating hormone receptor (TSHR) signaling pathway (AID 1224843; calls by dose curve; note: nearly all actives have a fitted effect of over 45% in size)
Outline: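 Cell line HEK293 with TSHR; density 800/well. Exposure 30 min RT. Readout HTRF cAMP (cAMP-d2/anti-cAMP-cryptate), 1 h RT before reading.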

[15] = qHTS assay to identify small molecule antagonists of the estrogen related receptor (ERR) signaling pathway (AID 1224819; note: potency is the fitted concentration of half-maximal effect; nearly all actives have a fitted effect of over 50% in size)
Outline: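 LOPAC library screened for antagonism as reduced One-Glo luminescence in ERR reporter cells (2,000/well). Compounds were added after 6 h pre-incubation and left 18 h at 37C; reading followed a 30 min room-temperature reagent step.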

[16] = qHTS assay to identify small molecule agonists of the estrogen related receptor (ERR) signaling pathway (AID 1224820)
Outline: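 Cells: ERR line from NTP, 2,000/well. Pre-incubation 6 h, 37 C/5% CO2. Compound (DMSO) pin transfer, 18 h 37 C. One-Glo, 30 min RT, luminescence.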

[17] = qHTS assay to identify small molecule agonists of the estrogen related receptor signaling pathway with the pleiotropic PPARgamma coactivator (PGC) (AID 1224823)
Outline: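 Steps: plate PGC/ERR cells at 2,000 cells/well; incubate 6 h, 37 C/5% CO2; pin-transfer compounds (DMSO); incubate 18 h, 37 C; add One-Glo; 30 min RT; read luminescence.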

Measured: Potency

Chain of Luciferin 4-monooxygenase (Photinus pyralis) (P08659 whole entry, looked up): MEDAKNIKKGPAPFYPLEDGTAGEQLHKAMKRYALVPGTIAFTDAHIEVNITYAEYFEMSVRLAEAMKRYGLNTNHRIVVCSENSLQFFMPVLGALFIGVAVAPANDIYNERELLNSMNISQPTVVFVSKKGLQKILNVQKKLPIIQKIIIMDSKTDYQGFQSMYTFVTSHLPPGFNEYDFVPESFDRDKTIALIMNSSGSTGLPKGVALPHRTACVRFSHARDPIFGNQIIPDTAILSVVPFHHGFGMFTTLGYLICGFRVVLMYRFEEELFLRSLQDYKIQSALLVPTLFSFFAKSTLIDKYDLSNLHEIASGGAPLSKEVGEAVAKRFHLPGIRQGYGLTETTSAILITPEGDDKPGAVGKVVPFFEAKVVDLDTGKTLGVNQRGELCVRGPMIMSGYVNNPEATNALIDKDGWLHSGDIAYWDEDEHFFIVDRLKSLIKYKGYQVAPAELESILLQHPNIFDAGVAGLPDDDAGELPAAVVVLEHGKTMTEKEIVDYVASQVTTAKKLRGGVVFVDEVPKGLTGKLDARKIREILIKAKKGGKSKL
Chain of Nuclear receptor subfamily 1 group I member 3 (Homo sapiens) (Q14994 whole entry, looked up): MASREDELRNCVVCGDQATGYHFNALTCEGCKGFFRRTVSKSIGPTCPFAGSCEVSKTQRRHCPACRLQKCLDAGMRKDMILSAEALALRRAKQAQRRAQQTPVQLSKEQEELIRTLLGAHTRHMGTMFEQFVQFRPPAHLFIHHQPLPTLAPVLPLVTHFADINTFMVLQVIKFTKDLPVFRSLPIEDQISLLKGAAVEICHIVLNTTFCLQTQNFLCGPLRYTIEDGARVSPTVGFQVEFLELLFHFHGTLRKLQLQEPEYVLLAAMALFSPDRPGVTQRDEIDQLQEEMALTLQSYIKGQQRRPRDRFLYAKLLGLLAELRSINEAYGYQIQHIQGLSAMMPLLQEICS
Chain of Thyrotropin receptor (Homo sapiens) (P16473 whole entry, looked up): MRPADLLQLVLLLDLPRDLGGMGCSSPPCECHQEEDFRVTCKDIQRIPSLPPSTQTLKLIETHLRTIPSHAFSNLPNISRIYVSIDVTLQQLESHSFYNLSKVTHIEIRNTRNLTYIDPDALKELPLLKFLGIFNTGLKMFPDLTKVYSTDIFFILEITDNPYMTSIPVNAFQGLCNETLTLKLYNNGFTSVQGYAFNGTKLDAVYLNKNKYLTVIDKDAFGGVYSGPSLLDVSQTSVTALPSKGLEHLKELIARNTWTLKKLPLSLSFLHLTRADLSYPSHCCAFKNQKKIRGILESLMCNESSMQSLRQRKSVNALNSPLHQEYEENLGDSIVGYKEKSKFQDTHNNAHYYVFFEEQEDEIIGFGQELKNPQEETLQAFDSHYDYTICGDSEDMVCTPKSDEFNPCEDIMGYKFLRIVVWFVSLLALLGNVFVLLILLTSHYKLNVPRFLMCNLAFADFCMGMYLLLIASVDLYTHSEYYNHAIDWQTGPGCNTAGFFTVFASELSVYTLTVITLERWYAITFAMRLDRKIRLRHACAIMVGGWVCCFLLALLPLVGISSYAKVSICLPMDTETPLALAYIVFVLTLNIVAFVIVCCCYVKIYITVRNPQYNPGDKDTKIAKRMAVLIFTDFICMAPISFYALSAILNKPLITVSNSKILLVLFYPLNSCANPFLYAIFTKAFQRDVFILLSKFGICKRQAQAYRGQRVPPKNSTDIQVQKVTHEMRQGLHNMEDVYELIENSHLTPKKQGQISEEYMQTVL

COc1cc(/C=C/C(=O)O[C@H]2CC[C@]34C[C@]35CC[C@]3(C)[C@@H]([C@H](C)CCC=C(C)C)CC[C@@]3(C)[C@@H]5CC[C@H]4C2(C)C)ccc1O
not listed: [14] | [15] | [16] | [17]
inactive: all other assays above

CCOC(=O)O[C@]1(C(=O)OCCl)CC[C@H]2[C@@H]3CCC4=CC(=O)C=C[C@]4(C)[C@H]3[C@@H](O)C[C@@]21C
inactive: [1] | [2] | [3] | [4] | [5] | [6] | [7] | [8] | [11]

CCCCCOC(=O)CCCC
not listed: [9] | [10] | [12] | [13] | [15] | [16] | [17]
inactive: all other assays above

N#CC1(c2ccc(F)cc2)CCC(=O)CC1
not listed: [14] | [15] | [16] | [17]
inactive: all other assays above

O=C(NO)C1(NS(=O)(=O)c2ccc(Oc3ccc(F)cc3)cc2)CCOCC1
not listed: [9] | [10] | [12] | [14] | [15] | [16] | [17]
inactive: all other assays above

CCCCCCCCCCC=O
not listed: [8] | [9] | [10] | [15] | [16] | [17]
inactive: all other assays above

O=C(O)c1c(Cl)cccc1Cl
not listed: [8] | [12] | [13] | [14] | [15] | [16] | [17]
inactive: all other assays above

OCCN(CCO)c1nc(N2CCCCC2)c2nc(N(CCO)CCO)nc(N3CCCCC3)c2n1
active: [15] 11.9 µM | [12] 21.1 µM
not listed: [5] | [7] | [8] | [11] | [14]
inactive: all other assays above
